# In PubChem BioAssay (NCI):
# Compounds without any hit were thinned out: in the full panel of roughly 83,000, 20% have a hit.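 Percent growth is the endpoint: 0 to 100 indicates growth inhibition (40 means 60% inhibition), 0 means no net growth, and negative values indicate cell death.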 Unmarked numbers belong to inactive results. Activity calls are given as the source filed them. How the source made its calls: active means growth percent below 10; inactive means the rest.
# Tests used:
# Experiment in all cases: NCI-60 one-dose screen, 48 h (100 = growth as untreated, 0 = no growth, -100 = all killed)
# Conditions in all cases: 10 µM
# SK-MEL-2 melanoma = test system: SK-MEL-2 melanoma
# EKVX NSCLC = test system: EKVX NSCLC
# SN12C renal = test system: SN12C renal
# UO-31 renal = test system: UO-31 renal
# TK-10 renal = test system: TK-10 renal
# ACHN renal = test system: ACHN renal
# CAKI-1 renal = test system: CAKI-1 renal
# A498 renal = test system: A498 renal
# MOLT-4 leukemia = test system: MOLT-4 leukemia
# SR leukemia = test system: SR leukemia
# RPMI-8226 leukemia = test system: RPMI-8226 leukemia
# OVCAR-8 ovarian = test system: OVCAR-8 ovarian
# OVCAR-5 ovarian = test system: OVCAR-5 ovarian
# SK-OV-3 ovarian = test system: SK-OV-3 ovarian
# IGROV1 ovarian = test system: IGROV1 ovarian
# OVCAR-3 ovarian = test system: OVCAR-3 ovarian
# HS 578T breast = test system: HS 578T breast
# NCI/ADR-RES ovarian = test system: NCI/ADR-RES ovarian
# CCRF-CEM leukemia = test system: CCRF-CEM leukemia
# OVCAR-4 ovarian = test system: OVCAR-4 ovarian
SMILES,growth (SK-MEL-2 melanoma),growth (EKVX NSCLC),growth (SN12C renal),growth (UO-31 renal),growth (TK-10 renal),growth (ACHN renal),growth (CAKI-1 renal),growth (A498 renal),growth (MOLT-4 leukemia),growth (SR leukemia),growth (RPMI-8226 leukemia),growth (OVCAR-8 ovarian),growth (OVCAR-5 ovarian),growth (SK-OV-3 ovarian),growth (IGROV1 ovarian),growth (OVCAR-3 ovarian),growth (HS 578T breast),growth (NCI/ADR-RES ovarian),growth (CCRF-CEM leukemia),growth (OVCAR-4 ovarian)
COc1cc(OC)cc(-c2n/c(=C\c3c(O)[nH]c4ccc(OC)cc34)cc3c2=Nc2ccccc2-3)c1,108%,96.6%,107%,71.2%,125%,114%,90.6%,90.6%,12.4%,9.3% (active),77.8%,72.7%,122%,126%,86.5%,94.6%,95.3%,69.4%,–,–
O=C1/C(=C/c2cccs2)CCC/C1=C\c1cccs1,95.8%,74%,103%,–,78.2%,–,87.4%,74.8%,89.1%,78.1%,57.5%,93.2%,79.5%,101%,98.8%,107%,95.7%,88.7%,80.9%,77.9%
CCOC(=O)c1sc(NC(=O)c2cc(OC)c(OC)c(OC)c2)nc1C,30.8%,99.8%,92.6%,–,–,105%,116%,88.8%,87.6%,79%,83%,99.3%,108%,152%,-10.1% (active),103%,80.8%,103%,88.3%,113%
COc1cc(/C=C/C(=O)c2cc(-c3ccccc3)ccc2O)cc(OC)c1OC,77.2%,54%,76.2%,53.4%,105%,77.3%,61.6%,74.3%,28%,43.4%,12.3%,–,93.1%,71.3%,83%,77.2%,82.3%,69.4%,–,68%
O=[N+]([O-])c1ccc(-c2nc(-c3ccccc3)c(-c3ccccc3)n2-c2ccccc2)cc1,-38.1% (active),34.8%,43.6%,–,–,19%,48.1%,41.3%,-44.6% (active),4.19% (active),-20.3% (active),26.7%,91.5%,55.5%,-29.1% (active),40.2%,–,5.77% (active),1.03% (active),24.7%
CC(=O)OC1Oc2ccccc2-c2oc(=O)c(-c3cc(=O)oc4cc(O)ccc34)cc21 (stereo unspecified),87.3%,86.6%,95.6%,–,82.5%,85.8%,93.7%,54.8%,42.8%,3.66% (active),46.7%,89.1%,75.8%,83.3%,49.4%,63.8%,59.5%,75.5%,–,77.2%
CN(C)c1ccc2cc(-c3cc4c(oc3=O)-c3ccccc3OC4O)c(=O)oc2c1 (stereo unspecified),-38.2% (active),22.6%,57.9%,–,-36.4% (active),4.78% (active),-4.81% (active),13.2%,-64.7% (active),-12.7% (active),-9.42% (active),13.6%,-9.51% (active),28.8%,-28.7% (active),-30% (active),-7.78% (active),0.415% (active),-20.5% (active),26%
C#CCNCCCN1C(=O)c2ccc3c4c(ccc(c24)C1=O)C(=O)N(CCCNCC#C)C3=O,-21.5% (active),-79.3% (active),-97.7% (active),-62.1% (active),-11.3% (active),–,-77.9% (active),-96.2% (active),-13.1% (active),-21.1% (active),12.5%,-31.1% (active),-73.6% (active),-42.7% (active),-75.1% (active),-27.6% (active),-22.9% (active),-32% (active),-0.672% (active),-97.8% (active)
COc1ccc2nc(/C=C/c3ccc(N(C)C)cc3)sc2c1,101%,96.9%,91.4%,–,103%,104%,97.6%,71.7%,77.7%,86.1%,104%,115%,97.4%,197%,82.5%,103%,102%,93.1%,82.6%,107%
O=C(O)CCCCSCCCCC(=O)O,93.2%,106%,–,92.7%,92%,104%,100%,118%,93.1%,87.6%,97.9%,106%,122%,98.7%,97.9%,109%,104%,109%,95.8%,113%
Cc1cc(O)c(C2=NN(c3ccc(S(N)(=O)=O)cc3)C(c3ccc(N(C)C)cc3)C2)c(C)c1Cl (stereo unspecified),92.5%,51.1%,74.8%,–,113%,88.6%,–,74.3%,27.3%,25.5%,-22.2% (active),75.2%,96.8%,106%,34.1%,80.3%,82.5%,85.6%,28%,–
CCOC(=O)c1c(C(F)(F)F)n([O-])c2ccc(OC)cc2[n+]1=O,46.4%,9.51% (active),22.6%,–,49.8%,32.1%,–,50.8%,5.77% (active),-13.3% (active),-34.8% (active),23.8%,–,23.8%,24.2%,32.9%,41.1%,31.3%,5.58% (active),30.5%
COc1cc(N=C2C(=O)N(Cc3ccccc3)c3ccccc32)cc(OC)c1OC,98.3%,101%,99.6%,–,112%,97.4%,83.8%,108%,96.9%,74.5%,38.4%,96.6%,95%,101%,86%,84.4%,82.9%,94.6%,–,–
COC1OC2COC(c3ccccc3)OC2C(=O)C1NC(=O)c1ccccc1 (stereo unspecified),94%,79.5%,96.7%,–,108%,98.9%,88.9%,116%,110%,122%,97.3%,101%,93.7%,105%,114%,99.8%,96.6%,103%,97.7%,103%
CCCCCCCOc1cccc(/C=C2/C(=O)N=C3SCCCN32)c1,83%,74.2%,–,61.9%,75.7%,79.2%,84.9%,97.6%,50.2%,47.9%,40.8%,71.6%,91.2%,88%,79.9%,50.9%,91.4%,56.8%,60.4%,63.1%
O=c1oc2c3ccc4cnccc4c3[nH]c2c2ccccc12,67.1%,74.2%,73.8%,–,79.3%,63.5%,54.3%,55.5%,13.7%,-51.3% (active),-21.8% (active),24.3%,46.8%,89.1%,21.2%,38.2%,68.1%,71.5%,–,25.2%
CC(=O)Nc1nc(C)c(C(=O)N/N=C/c2cccn2C)s1,43.6%,103%,94.5%,93.7%,–,107%,111%,89.6%,100%,107%,110%,–,110%,141%,–,105%,72.5%,96%,98.8%,–
